Shown are actives, neighbours in structure and some others; about 7.9% of the full set was active somewhere.
HT1080 IDH1KD tx – toxicity to HT-1080 IDH1 knockdown cells (counter line); HT-1080 IDH1 knockdown viability, ATP luminescence, 48 h; Potency, µM (titrated, usually from 46.1 µM), for inactives: at the highest dose activity, negative = toxicity, most hits filed as cytotoxic; 360,000 compounds, 2% hits; AID 686971;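 further: 0% = DMSO wells and -100% = cell-free medium wells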
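After a 2 h attachment period, IDH1KD HT-1080 cells took pin-transferred compound for 48 h at 37 °C; ATP-based luminescence after 10 min room-temperature reagent incubation reported viability.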
KB-V1 cytotox – kills drug-selected multidrug resistant KB-V1 cells | KB-V1 MDR cells viability, CellTiter-Glo, 72 h | Potency, µM (titrated, usually from 46.1 µM), actives largely listed as cytotoxic | 400,000 compounds, 3.4% hits | AID 1347076; further: on the % scale 0 is the no-effect control and ±100 the full control effect; nearly all actives have a fitted effect of over 60% in size
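Following 72 h at 37 degrees C with compound, KB-V1 cell viability was read by CellTiter-Glo luminescence, medium being phenol-red-free DMEM plus 10% FBS; concentration-response parameters came from normalized, curve-fitted qHTS data.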
MCF10A rerep – induces DNA re-replication in MCF 10a normal breast cells; MCF 10A DNA re-replication, Hoechst nuclear intensity, 48 h; Potency, µM (highest dose often 46.1 µM), without a hit: top-dose activity, positive = re-replication, actives largely listed as activators; 350,000 compounds, 2.9% hits; AID 624296; further: % of control where 0% means no effect; nearly all actives have a fitted effect of over 50% in size
HT1080-NT tox – kills 2HG-producing HT-1080-NT fibrosarcoma cells. 360,000 compounds, 1.6% hits. Potency, µM (titrated, usually from 46.1 µM), for inactives: top-dose activity, negative = less viability, actives largely listed as cytotoxic. HT-1080-NT fibrosarcoma viability, CellTiter-Glo ATP luminescence, 48 h;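 further: NT is the 2HG producing partner of a matched IDH1 knockdown line; 0% = DMSO-treated cells and -100% = media-only wells without cells; nearly all actives have a fitted effect of over 55% in size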
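Toxicity toward the 2HG-producing NT line was scored as %Activity, normalised to DMSO and no-cell wells, from CellTiter-Glo luminescence after 48 hours' treatment.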
SW480 rerep – induces DNA re-replication in SW480 colon adenocarcinoma cells; SW480 DNA re-replication, Hoechst DNA content imaging, 48 h; Potency, µM (doses to about 46.1 µM), for inactives: at the highest dose re-replication activation, most hits filed as activators; 340,000 compounds, 1.8% hits; further: % of control where 0% means no effect; nearly all actives have a fitted effect of over 55% in size
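Hoechst fluorescence of nuclei (405 nm excitation, 500-530 nm emission) measured by plate-scanning imager after 48 hr compound exposure at 37 C; re-replication scored as increased number of nuclei with elevated intensity.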
KB-3-1 tox – KB-3-1 parental cell cytotoxicity | KB-3-1 viability, CellTiter-Glo ATP luminescence, 72 h | Potency, µM (titrated, usually from 46.1 µM), hits mostly cytotoxic | 400,000 compounds, 1.4% hits | AID 1347075; further: on the % scale 0 is the no-effect control and ±100 the full control effect; nearly all actives have a fitted effect of over 60% in size
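Viability of parental KB-3-1 cells, measured by CellTiter-Glo luminescence, followed a 72 h incubation at 37 °C with pinned compounds in phenol-red-free DMEM containing 10% FBS.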
Numbers without * were called inactive; i = inactive; ? = inconclusive; . = not tested or not shown; [ ] = remark or other dose. The call rests on the fitted dose curve; in most records, active means well fitted curve in the direction sought with a large enough effect; inconclusive means small, poorly fitted or top-dose-only effect, or another doubt; inactive means no such curve, though single readings can be large; an effect the other way counts as inactive or inconclusive. Potency means the concentration at half of the fitted maximal effect.

SMILES	HT1080 IDH1KD tx	KB-V1 cytotox	MCF10A rerep	HT1080-NT tox	SW480 rerep	KB-3-1 tox
CCCCn1nnnc1C(c1cc2ccccc2o1)N(C)CCc1ccccc1 (stereo not given)	-22%	?	.	-20%	.	i
O=C1NC(=O)C(c2ccccc2)(c2ccc(O)cc2)N1 (stereo not given)	3%	i	0%	6%	-13%	i
Cc1ccc2c(c1)S/C(=C\c1cccc[n+]1C)N2CCO	16µM*	?	1%	-3%	-40%	?
Cc1c(C(=O)OCC2CCCO2)[nH]c2c1C(=O)CC(c1ccc(N(C)C)cc1)C2 (stereo not given)	-10%	21µM*	15%	-10%	23%	?
Cc1cccc2sc(NC(=O)c3ccc(Cl)s3)nc12	-2%	i	16µM*	0%	-3%	i
FC(F)(F)c1cccc(/C=N/NC(=S)NC2CCCCC2)c1	?	i	?	?	-6%	i
Cc1ccnc(N2C3CCC2CC(O)(c2ccccc2)C3)n1 (stereo not given)	2%	i	-19%[9.22 µM]	5%	9%	i
Cc1ccccc1N1CCN(c2ncnc3scc(-c4cccs4)c23)CC1	-16%	?	?	3%	21%	?
CN(C)C(CNS(=O)(=O)c1cc([N+](=O)[O-])ccc1Cl)c1ccco1 (stereo not given)	-4%	i	2%	-1%	2%	i
Cc1sc2ncnc(N3CCC(C(=O)Nc4nc(-c5cccs5)cs4)CC3)c2c1C	2%	5.2µM*	?	0%	12%	?
COc1cccc(NC2=Nc3cccc4cccc2c34)c1	-11%	13µM*	0%	6%	1%	i
O=[N+]([O-])c1cccc(/C=N/n2cnnc2)c1	27%	i	0%	9%	4%	i
CCOc1ccccc1NC(=O)c1ccc2c(Cl)c3c(nc2c1)CCCC3	.	i	.	.	.	i
CN(C(=O)CSc1nc2ccc(NC(=O)c3ccccc3F)cc2s1)c1ccccc1	.	i	.	.	.	?
Nc1ccc(C#Cc2c(-c3ccsc3)oc3ccc(N4CCOCC4)cc23)cc1	?	i	13µM*	-22%	3%	i
Cc1ccc(C(NC(=O)C2CCN(CCCOc3ccccc3)CC2)c2ccccn2)cc1 (stereo not given)	?	i	.	?	.	i
CCN(CC)c1ccc(/C=N/NC(=O)C(O)c2ccccc2)cc1 (stereo not given)	-13%	i	1%	-28%	0%	i
CC[n+]1c(/C=C/Nc2ccccc2)oc2ccc(OC)cc21	-1%	i	18µM*	-14%	?	i
CC(C)(C)c1ccc(NC(=O)CON=C(N)c2ccccc2)cc1	-1%	i	15%	-1%	0.29µM*	i
Cc1cccc(NC(=S)NNC(=O)c2cc3c(s2)CCC(C)C3)c1C (stereo not given)	0%	?	16µM*	0%	-4%	i
CN(CC(=O)Nc1c(Cl)cccc1Cl)C(=O)c1cc(-c2cccs2)nn1-c1ccccc1	4%	4.1µM*	?	7%	0%	i
COc1ccccc1Nc1nc2ccc(Cl)cc2nc1-n1nc(C)cc1C	.	i	.	.	.	i
COC(=O)c1ccccc1NC(=O)NCCc1c(C)nn(C)c1C	.	i	.	.	.	i
Cc1ccc(NC(=O)Cn2c(/C=C/c3ccccc3)nc3ccccc32)cc1C	?	?	16µM*	?	?	i
CCOC(=O)c1ccc(CC2S/C(=C(\C#N)C(C)=O)NC2=O)cc1 (stereo not given)	?	i	?	-1%	-2%	?
SMILES	HT1080 IDH1KD tx	KB-V1 cytotox	MCF10A rerep	HT1080-NT tox	SW480 rerep	KB-3-1 tox
CCSc1nnc(NC(=O)C2CCN(C(=O)c3ccc(F)cc3)CC2)s1	-1%	21µM*	5%	4%	-5%	i
COc1cc(OC)cc(C(=O)Nc2ccc3nc(N4CCC(C)CC4)cc(C)c3c2)c1	.	i	.	.	.	i
O=C1c2ccccc2S(=O)(=O)c2cc(N3CCC4(CC3)OCCO4)ccc21	-4%	7.3µM*	?	-12%	1%	i
Cc1ccc(Nc2ncc(C(=O)NCCCN3CCN(C)CC3)c3ccccc23)cc1Cl	26µM*	?	23µM*	16µM*	?	i
C[C@]12c3[nH]c4cc(-c5ccco5)ccc4c3CCN1C(=O)[C@@H](CC(=O)NCCCn1ccnc1)C[C@@H]2C(=O)N1CCCCC1	-7%	i	-21%	-3%	0%	i
Cc1ccc(Cl)cc1N1CCN(C(=O)CCC(=O)O)CC1	-2%	i	9%	-3%	-16%	i
CCOC(=O)c1ccc(NC(=O)c2c(C)nn(-c3ccc(F)cc3)c2-n2cccc2)cc1	.	i	.	.	.	i
Cc1cccc(NC(=O)Cn2nc(N3CCN(c4ccccc4)CC3)ccc2=O)c1C	.	i	.	.	.	i
CC(C)OC(=O)C(C(=O)C(F)(F)F)c1cc(NS(=O)(=O)c2ccc3ccccc3c2)c2ccccc2c1O (stereo not given)	12µM*	i	?	8.2µM*	?	i
NC1=C(Cl)C(=O)c2ccc(S(N)(=O)=O)cc2C1=O	6.5µM*	?	1.5µM*	8.2µM*	0.73µM*	?
COc1ccc(OC)c(N(CC(=O)Nc2cccnc2)S(=O)(=O)c2ccccc2)c1	3.3µM*	?	2%	6.5µM*	-21%	i
O=C1c2ccccc2C(=O)N1CC(=O)N1c2ccccc2Sc2ccccc21	9%	i	-7%	12%	-2%	i
N#CCOc1ccccc1CNC[C@H]1O[C@@H](n2cnc3c(=O)[nH]c(N)nc32)[C@H](O)[C@@H]1O	19%	i	.	20%	.	i
O=C(Nc1ccc2c(c1)OCCO2)c1ccccn1	?	?	3%	?	1%	18µM*
CCOC(=O)Cc1csc(SCC(=O)N2CCN(c3ccc(OC)cc3)CC2)n1	8%	21µM*	5%	-5%	-4%	i
Cc1ccc(-c2c[n+](Cc3cccc(Cl)c3)c3n2CCC3)cc1	?	i	9%	?	-5%	8.2µM*
C[C@H]1Cn2cnc(C(=O)Nc3ccccc3)c2C(=O)N1	5%	i	.	12%	.	i
O=C(Nc1ccc(-c2nnc3n2CCCCC3)cc1)c1cc2ccccc2o1	-6%	i	0%	0%	2%	i
C[C@H](CO)N1C[C@H](C)[C@H](CN(C)C(=O)NC2CCCCC2)Oc2cc(-c3cccnc3)ccc2S1(=O)=O	4%	i	.	10%	.	i
Cc1ccc(Sc2ccc([N+](=O)[O-])cc2[N+](=O)[O-])nc1	23µM*	i	?	16µM*	?	?
CCN(CC)c1ccc(NS(=O)(=O)c2ccc(-c3cnc(C4CC4)o3)cc2)c(C)c1	.	i	.	.	.	i
